Source: PubChem
GBA activity: modulators of human glucocerebrosidase. Potency, µM. P04062. 48,000 compounds, 1.1% hits. purified enzyme, resorufin glucoside fluorescence (screen aimed at inhibitors), 20 min; in the data active = potency below about 15 µM; inconclusive = mostly about 16 µM to 33 µM;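 note: potency is the fitted concentration of half-maximal effect; the screen sought inhibitors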
Target sequence (P04062 whole entry, looked up): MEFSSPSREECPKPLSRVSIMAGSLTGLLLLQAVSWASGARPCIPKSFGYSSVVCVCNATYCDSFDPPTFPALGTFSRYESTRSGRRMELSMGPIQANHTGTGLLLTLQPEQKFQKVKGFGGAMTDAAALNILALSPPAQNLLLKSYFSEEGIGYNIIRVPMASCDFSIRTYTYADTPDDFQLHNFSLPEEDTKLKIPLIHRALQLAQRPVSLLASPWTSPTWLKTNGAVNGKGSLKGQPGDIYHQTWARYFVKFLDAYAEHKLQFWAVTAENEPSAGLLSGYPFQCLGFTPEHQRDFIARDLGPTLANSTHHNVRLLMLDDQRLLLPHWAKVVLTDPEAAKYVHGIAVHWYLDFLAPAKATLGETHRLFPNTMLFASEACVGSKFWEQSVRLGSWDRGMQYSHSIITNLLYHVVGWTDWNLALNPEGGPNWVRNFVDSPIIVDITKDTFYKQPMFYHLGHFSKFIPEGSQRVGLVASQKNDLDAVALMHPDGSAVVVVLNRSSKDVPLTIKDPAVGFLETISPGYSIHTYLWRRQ
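Wild-type enzyme at 0.2 nM final in 50mM citric acid/KH2PO4, 10mM sodium taurocholate, 0.01% tween-20, pH 5.9, with resorufin beta-D-glucopyranoside at 30 uM final. Compounds titrated, 20 min at RT, red fluorescence read; AC50 from titration.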
FLuc inh: inhibitors of firefly luciferase; purified firefly luciferase, luminescence, 8 min; Potency, µM (doses to about 57.1 µM), inactives show at the top dose activity change, negative = inhibition, hits mostly inhibitors; 72,000 compounds, 2.2% hits; AID 411; note: potency is the fitted concentration of half-maximal effect; % is set by controls: 0 for no effect and ±100 for the full control effect; nearly all actives have a fitted effect of over 40% in size
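Compounds were tested as concentration series (qHTS) against purified P. pyralis luciferase with luciferin and 10 uM ATP in 50 mM imidazole pH 7.2, 50 mM KCl, 7 mM MgCl2, 0.01% Tween 20, 0.05% BSA. Luminescence was read after 8 min at ambient temperature.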
HBB splicing: alters splicing of the hemoglobin beta chain. HBB splicing reporter cell assay, activation; EGFP reporter with mutant IVS2-654 intron; response scale: normalised to 500 nM splice-correcting PNA. Potency, µM (highest dose often 46.1 µM), for the others: at the highest dose activation, usual class: activators. 65,000 compounds, 0.06% hits; note: potency is the fitted concentration of half-maximal effect; 0% is about no effect
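Compounds were applied for 2 days to HeLa EGFP-654 cells, 500/well in Optimem with 2% FCS. The reporter's EGFP is disrupted by mis-splicing of beta-globin intron IVS2-654. Readout: summed well GFP fluorescence from 488 nm laser scanning; reference was 500 nM antisense […] 654 PNA.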
Bst PK mod: pyruvate kinase (B. stearothermophilus) modulation | Potency, µM | purified pyruvate kinase, luminescence ATP production; ribose 5-phosphate activator present at AC10 | AID 361 | 51,000 compounds, 1.2% hits; in the data active = potency below about 11 µM; inconclusive = mostly about 12 µM to 25 µM;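 the screen sought inhibitors and activators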;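 note: potency is the fitted concentration of half-maximal effect; scaled between full activation by ribose 5 phosphate and full inhibition by luteolin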
GFP derepression: epigenetic modulators derepressing GFP locus in mouse cells | 68,000 compounds, 0.09% hits | Potency, µM (top dose mostly 46.1 µM), for inactives: top-dose GFP derepression (activation) | AID 597 | mouse C127i GFP locus derepression, cytometry, 30 h; note: % of control where 0% means no effect
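Locus derepression in mouse mammary C127i cells whose integrated CMV-GFP reporter is normally silent; GFP expression after 30 h compound treatment was quantified by counting fluorescent cells.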
UbGFP stabilizer: inhibits proteasome, raising ubiquitin-GFP reporter fluorescence | 67,000 tested, under 10 active | Potency, µM (highest dose often 45.9 µM), without a hit: at the top dose activation (GFP accumulation), usual class: activators | Ubiquitin-GFP reporter cells, proteasome inhibition, GFP fluorescence; response scale: untreated = 0%, 10 µM MG-132 = 100%; active = well fitted activation curve with a large enough effect, not every such curve was filed as active; inconclusive = small, poorly fitted or top-dose-only effect, or another doubt; inactive = no such curve, though single readings can be large or run the other way; note: potency is the fitted concentration of half-maximal effect
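GFP accumulation read-out: laser plate cytometry counting ubiquitin(G76V)-GFP-expressing U2OS cells after 4 hr compound exposure at 37 °C. Titrations spanned 46 uM to 2.9 nM; 0% = basal, 100% = 10 uM MG-132; concentration-response curves fitted.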
The depositor's hits bear a star; i = inactive; ? = inconclusive; nt = no result shown; [ ] = dose if it differs, or a comment. A selection: hits, their analogues and other compounds. The true share with any hit is near 3.3%. Unless noted, calls come from the whole dose curve; as a rule, active = well fitted curve in the direction sought with a large enough effect; inconclusive = small, poorly fitted or top-dose-only effect, or another doubt; inactive = no such curve, though single readings can be large; an effect the other way counts as inactive or inconclusive.

SMILES	GBA activity	FLuc inh	HBB splicing	Bst PK mod	GFP derepression	UbGFP stabilizer
c1coc(CNc2nc(-c3ccncc3)cs2)c1	nt	-20%	1%	nt	1%	-2%
Cc1csc(NC(=O)Nc2cccc(Cl)c2)n1	nt	7.9µM*	3%	nt	3%	3%
CNc1oc(-c2ccccc2Cl)nc1C#N	nt	-5%[25.5 µM]	nt	>26	-4%[20.6 µM]	nt
Clc1cccc(Cl)c1Cn1cnc(=NCc2ccco2)c2[nH]cnc21	nt	-1%	9%[0.369 µM]	2.2*	2%	-1%
COc1ccc(Br)cc1CNC(=O)C1CCCN(S(C)(=O)=O)C1 (stereo not given)	>77	10µM*	-2%	5.4*	-2%	7%
c1ccc(OCCSc2nnnn2-c2ccccc2)cc1	>77	?	0%[57.5 µM]	nt	2%	-2%
c1ccc2c(c1)Cn1c-2nc2ccccc21	?	13µM*	1%[0.369 µM]	?	-2%	nt
O=C(Nc1ncc(Cc2ccccc2)s1)C1CCCO1 (stereo not given)	nt	10µM*	0%	nt	nt	6%
CCN1C(C)=C(C(=O)OC)C(c2ccccc2)N2C(=O)[C@](O)(C(=O)OC)CC(C(C)=O)=C12 (stereo not given in full)	nt	nt	2%[9.22 µM]	nt	nt	nt
COc1ccccc1N1CCN(S(=O)(=O)c2cccc3nsnc23)CC1	>77	1%	0%	7.4*	0%	3%
Clc1cccc(-c2nnc(-c3ccccc3)o2)c1	nt	5µM*	-4%	nt	2%	9%
Fc1ccc2nc3[nH]c4ccccc4c3nc2c1	>77	6.3µM*	4%[0.369 µM]	3.7*	0%	-1%
CC(=O)Nc1cccc(C)c1	nt	nt	-1%	nt	nt	nt
CCC(=O)N[C@@H]1CCc2cccc(OC)c2C1	nt	25µM*	nt	nt	-1%	-4%
c1ccc2c(c1)nc(Nc1ccc3c(c1)OCO3)c1nnnn12	>77	?	3%	8.6*	0%	4%
COc1nc(-c2ccc(Cl)cc2)ccc1-c1noc(-c2ccco2)n1	>77	0%	0%[57.5 µM]	>57	-2%	-4%
CCc1cccc(NC(=O)Nc2cccs2)c1	>77	16µM*	-2%	nt	0%	-3%
Cc1ccc(S(=O)(=O)CC(=O)Nc2ccc(S(=O)(=O)Nc3onc(C)c3C)cc2)cc1	>77	-1%	0%	>57	2%	10%
CCCC[C@@H]1C[C@H]1C(NC(=O)c1cccnc1)c1ccc(-c2ccccc2)cc1 (stereo not given in full)	nt	nt	1%	nt	nt	nt
C[C@@H]1Oc2ccc(C(=O)C[C@@H](C(=O)O)c3ccc4c(c3)OCO4)cc2O1	nt	5%[11.4 µM]	4%[9.22 µM]	nt	14%[9.22 µM]	-2%[9.17 µM]
CSc1cccc(NC(=O)Nc2ccccc2)c1	nt	10µM*	-1%[0.0738 µM]	nt	0%	-13%[9.17 µM]
Cc1ccc(NC(=O)c2noc3c2CCCCC3)cc1	>77	13µM*	2%	nt	2%	-11%
Cc1cc(C)n(-c2nc3ccccc3nc2Nc2ccc3c(c2)OCO3)n1	nt	-3%	0%	nt	-8%	8%
Cc1ccc(-c2nc(-c3nccc4ccccc34)oc2-c2ccccc2)cc1	nt	3.2µM*	7%[9.22 µM]	nt	0%[9.22 µM]	3%[9.17 µM]
COc1ccc(/C=N\n2nnc3ccccc32)cc1	>77	3.2µM*	-1%	2.2*	4%	-7%
CCOC(=O)c1ccc2nc(NC(=O)C(C)C)sc2c1	nt	2%	-1%	nt	nt	6%
NC1=NC2(CCCCC2)n2c(nc3ccccc32)N1	i	0%	0%	>57	-1%	-3%
Cc1nc(NCc2ccccc2)c2nc(-c3ccccc3)n(CCN3CCCCC3)c2n1	nt	nt	-1%	nt	nt	3%
COC(=O)NC(c1cccc(C)c1)[C@]1(C(C)=O)CCOC1=O (stereo not given in full)	nt	nt	1%[9.22 µM]	nt	nt	nt
Cc1cccc(-n2ncc3c(NCc4cccs4)ncnc32)c1	14*	?	0%	nt	-2%	3%
